Source: PubChem BioAssay
Rows were chosen to be rich in hits. Some 3% of all compounds tested hit in one or more screens of this group.
14-3-3 Bad inh – disrupts binding of bovine 14-3-3 zeta to phospho-Bad peptide. P63103. TR-FRET 14-3-3zeta/Dy647-pBad peptide displacement, 1 h. inhibition, % at 21.7 µM. 220,000 compounds, 0.71% hits;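 active means inhibition above about 70%, limit read from the data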;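 further: 0% = full 14-3-3 plus peptide FRET controls and 100% = background without 14-3-3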
Target sequence (P63103 whole entry, looked up): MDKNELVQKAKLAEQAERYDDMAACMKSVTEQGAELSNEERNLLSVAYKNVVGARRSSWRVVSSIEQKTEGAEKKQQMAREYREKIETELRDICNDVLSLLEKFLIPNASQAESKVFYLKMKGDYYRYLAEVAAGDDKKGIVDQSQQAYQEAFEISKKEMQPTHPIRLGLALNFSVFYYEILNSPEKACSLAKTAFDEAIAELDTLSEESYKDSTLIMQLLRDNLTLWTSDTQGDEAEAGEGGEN
TNF necrop inh – inhibitors of TNF-alpha induced necroptosis in Jurkat FADD-/- cells. 220,000 compounds, 0.068% hits. AID 463075. Jurkat FADD-/- TNF necroptosis rescue, ATP luminescence, 24 h; 0 = TNF only, 100 = no-TNF cells. activation (protection from cell death), % at 10 µM;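 active means activation, meaning protection from cell death, of at least 50% relative to plate controls; inactive means activation below 50%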;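 further: necroptosis triggered by 40 ng/mL TNF-alpha added together with compound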
Efa HMGR inh – inhibitors of class II HMG-CoA reductase from Enterococcus faecalis; purified E. faecalis HMGR, NADPH absorbance 340 nm kinetic; 190,000 compounds, 0.41% hits; inhibition, % at 10 µM; AID 1066;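 active means inhibition above a set limit, the median over all tested compounds plus 3 SD, cut at about 9.5% in these data; inconclusive means no clear call, values can overlap the other calls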;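 further: enzyme runs in reverse so mevalonate oxidation gives rising NADPH absorbance; 0% = complete reaction with DMSO and 100% = background rate lacking mevalonate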
zVAD death inh – L929 zVAD cell death inhibition | L929 zVAD necroptosis rescue, ATP luminescence, 24 h; with zVAD 60 µM | viability rescue, % at 10 µM | 220,000 compounds, 0.38% hits | AID 1377;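 active means activation, scaled between plate controls, above about 75%, limit read from the data; inactive means activation under that limit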;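 further: 0% = zVAD with DMSO and 100% = DMSO alone without zVAD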
Calpain2 inh – blocks pig calpain II enzyme activity; purified calpain II, fluorogenic peptide substrate, 30 min; inhibition, % at 16 µM; 220,000 compounds, 0.37% hits; AID 1236;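 active means inhibition above about 50%, limit read from the data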
ROMK mod – human ROMK K+ channel modulation, primary screen; P48048; Tet-inducible ROMK, thallium flux fluorescence; actives lie on both sides; B-score at 10 µM; 130,000 compounds, 2% hits; AID 1918;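 active means signal ratio slope over the read window, or its plate-corrected B-score, at least 3 SD from the plate mean, either direction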;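 further: B-score of the F/F0 ratio slope over 7 to 12 s after thallium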
ROMK hit retest – retested hit modulating human ROMK potassium channel | shares compounds with ROMK mod | ROMK thallium flux, fluorescence ratio; active compounds read low | normalized thallium flux (F/F0 slope) at 10 µM | 3,000 compounds, 54% hits | AID 1917;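 active means Flux at 10 µM at least 3 SD below or above vehicle control mean in one or both replicates; inconclusive means no clear call, values can overlap the other calls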
* marks the source's active call; other numbers are inactive results.

Screening COc1cc(C(=O)NCC(c2cccnc2)N2CCN(c3ccc(F)cc3)CC2)cc(OC)c1OC (centres undefined) returned 14-3-3 Bad inh -18.5, TNF necrop inh 1.7, Efa HMGR inh -2.1, zVAD death inh 0.3, Calpain2 inh -14.4 and ROMK mod 0.371.
Screening COC(=O)N/N=C/c1cc(C)n(-c2ccc(Br)cc2)c1C returned 14-3-3 Bad inh -5.4, TNF necrop inh -2.2, zVAD death inh 0.5, Calpain2 inh 15.8 and ROMK hit retest 0.0879.
Nc1cccc(C(=O)N/N=C/c2ccsc2)c1 was read as 14-3-3 Bad inh -18.1, TNF necrop inh -0.8, Efa HMGR inh 0.7, zVAD death inh 1.5, Calpain2 inh -18.7 and ROMK mod 0.0658.
For O=C(O)c1ccc2c(c1)C1C=CCC1C(c1cc3c(cc1Br)OCO3)N2 (centres undefined) the results were 14-3-3 Bad inh 8.8, TNF necrop inh 0.0, Efa HMGR inh 1.7, zVAD death inh 0.8, Calpain2 inh -6.2, ROMK mod 3.97* and ROMK hit retest 0.0895.
For Cc1cc(C)nc(/N=C(\N)Nc2ccccc2-c2ccccc2)n1 the results were 14-3-3 Bad inh -2.8, TNF necrop inh 4.5, Efa HMGR inh -5.7, zVAD death inh 0.0, Calpain2 inh 0.7, ROMK mod -4.82* and ROMK hit retest 0.053*.
Screening Cc1cc2oc(=O)cc(Cn3ccnc3)c2cc1C returned 14-3-3 Bad inh 0.6, TNF necrop inh -1.2, Efa HMGR inh -1.9, zVAD death inh 0.2, Calpain2 inh -112.1, ROMK mod -6.26* and ROMK hit retest 0.0769.
For CCn1c(Oc2ccc(F)cc2)nc2c1c(=O)n(C)c(=O)n2C the results were 14-3-3 Bad inh -5.0, TNF necrop inh 2.0, Efa HMGR inh -3.8, zVAD death inh 1.0, Calpain2 inh -5.7 and ROMK mod -0.664.
For Cc1nn(CC(=O)NNC(=O)c2ccccc2F)c([N+](=O)[O-])c1Br the results were 14-3-3 Bad inh -3.2, TNF necrop inh 3.6, zVAD death inh 0.7, Calpain2 inh 15.6 and ROMK mod 0.558.
`CC(C)CN1CCC(CNC(=O)CCc2nnc(Cc3c[nH]c4ccccc34)o2)CC1` gave 14-3-3 Bad inh -15.9, TNF necrop inh 1.3, Efa HMGR inh -2.8, zVAD death inh 4.7, Calpain2 inh -17.5 and ROMK mod 0.00851.
CCN(CC)C(=O)/C(=C\c1ccc(Br)cc1)NC(=O)c1ccccc1OC was read as 14-3-3 Bad inh 2.9, TNF necrop inh -4.8, Efa HMGR inh -2.0, zVAD death inh 0.2 and Calpain2 inh -4.1.
For CCOc1ccc(C2CC(c3c(O)c4ccccc4oc3=O)=NN2c2ccccc2)cc1OC (centres undefined) the results were 14-3-3 Bad inh -4.0, TNF necrop inh 0.1, Efa HMGR inh -5.8, zVAD death inh 0.4, Calpain2 inh -245.7, ROMK mod -6.62* and ROMK hit retest 0.0278*.
Screening CCOC(=O)c1cnc(SC)nc1Sc1cc(Cl)ccc1Cl returned 14-3-3 Bad inh 14.7, TNF necrop inh -4.1, Efa HMGR inh 0.2, zVAD death inh -0.3 and Calpain2 inh 21.8.
Cc1ccc2cc3c(N)[nH]nc3nc2c1 was read as 14-3-3 Bad inh 3.1, TNF necrop inh 3.9, Efa HMGR inh -3.5, zVAD death inh 2.2 and Calpain2 inh 7.1.
CCC(O)C1CCN(C(=O)c2cc(COc3ccc4ncccc4c3)on2)CC1 (centres undefined) was read as 14-3-3 Bad inh -4.0, TNF necrop inh -6.7, Efa HMGR inh -0.3, zVAD death inh -1.0 and Calpain2 inh -12.2.
For O=C(N/N=C/c1ccc(O)cc1)c1cc(C23CC4CC(CC(C4)C2)C3)[nH]n1 the results were 14-3-3 Bad inh -3.1, TNF necrop inh -3.0, zVAD death inh 3.6, Calpain2 inh -18.5 and ROMK hit retest 0.0724.
`N=C1/C(=C\c2ccc(-c3cccc(C(=O)O)c3)o2)C(=O)N=C2SC=C(c3ccccc3)N12` gave 14-3-3 Bad inh 94.4*, TNF necrop inh -1.9, zVAD death inh 1.3, Calpain2 inh -28.7 and ROMK hit retest 0.0588*.
